# Measurements taken from ChEMBL document CHEMBL2218924, “A broad activity screen in support of a chemogenomic map for kinase signalling research and drug discovery” (Biochem J, 2013).
# Assays:
# [1] = molecular target: T1, Mitogen-activated protein kinase 12 (Homo sapiens) (UniProt P53778); details: at 1 µM
# T1 sequence (whole entry): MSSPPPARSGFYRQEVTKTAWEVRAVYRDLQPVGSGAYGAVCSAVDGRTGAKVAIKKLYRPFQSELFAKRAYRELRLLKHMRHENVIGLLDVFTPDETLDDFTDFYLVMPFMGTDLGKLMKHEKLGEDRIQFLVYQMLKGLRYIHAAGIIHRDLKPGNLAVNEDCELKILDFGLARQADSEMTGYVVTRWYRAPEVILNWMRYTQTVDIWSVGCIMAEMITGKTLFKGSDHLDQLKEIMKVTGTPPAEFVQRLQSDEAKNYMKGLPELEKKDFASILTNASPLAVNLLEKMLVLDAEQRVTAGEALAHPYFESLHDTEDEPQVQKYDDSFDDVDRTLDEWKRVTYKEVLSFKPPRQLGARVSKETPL
# [2] = molecular target: T1, Mitogen-activated protein kinase 12 (Homo sapiens); details: at 10 µM
# [3] = molecular target: T2, Tyrosine-protein kinase receptor TYRO3 (Homo sapiens) (UniProt Q06418); details: at 1 µM
# T2 sequence (whole entry): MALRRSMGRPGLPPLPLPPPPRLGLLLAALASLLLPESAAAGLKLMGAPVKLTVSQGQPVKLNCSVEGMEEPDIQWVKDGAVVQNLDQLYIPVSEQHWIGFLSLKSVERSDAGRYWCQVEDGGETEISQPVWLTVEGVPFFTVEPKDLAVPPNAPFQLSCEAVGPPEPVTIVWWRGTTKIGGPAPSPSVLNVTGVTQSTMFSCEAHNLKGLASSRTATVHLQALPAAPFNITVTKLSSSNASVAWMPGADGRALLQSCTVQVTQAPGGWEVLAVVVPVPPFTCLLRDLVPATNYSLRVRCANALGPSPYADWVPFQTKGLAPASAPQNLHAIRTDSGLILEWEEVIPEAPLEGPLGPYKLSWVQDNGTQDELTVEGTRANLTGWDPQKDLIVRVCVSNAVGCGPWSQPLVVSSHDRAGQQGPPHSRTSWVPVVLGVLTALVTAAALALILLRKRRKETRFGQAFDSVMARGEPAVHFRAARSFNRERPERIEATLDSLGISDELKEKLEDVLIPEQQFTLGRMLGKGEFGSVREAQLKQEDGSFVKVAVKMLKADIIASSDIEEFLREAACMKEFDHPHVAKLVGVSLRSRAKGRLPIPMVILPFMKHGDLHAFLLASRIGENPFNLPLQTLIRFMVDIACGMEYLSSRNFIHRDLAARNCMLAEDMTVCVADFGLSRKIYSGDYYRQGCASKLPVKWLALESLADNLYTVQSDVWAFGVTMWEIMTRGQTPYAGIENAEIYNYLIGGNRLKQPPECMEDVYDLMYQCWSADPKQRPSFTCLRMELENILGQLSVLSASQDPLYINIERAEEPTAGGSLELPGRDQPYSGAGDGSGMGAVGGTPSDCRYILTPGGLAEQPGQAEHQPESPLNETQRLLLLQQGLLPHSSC
# [4] = molecular target: T2, Tyrosine-protein kinase receptor TYRO3 (Homo sapiens); details: at 10 µM
# [5] = molecular target: Ribosomal protein S6 kinase alpha-1 (Homo sapiens) (UniProt Q15418); details: at 1 µM
# [6] = molecular target: Ribosomal protein S6 kinase alpha-1 (Homo sapiens) (UniProt Q15418); details: at 10 µM
# [7] = molecular target: Ribosomal protein S6 kinase alpha-3 (Homo sapiens) (UniProt P51812); details: at 1 µM
# [8] = molecular target: Ribosomal protein S6 kinase alpha-3 (Homo sapiens) (UniProt P51812); details: at 10 µM
# [9] = molecular target: Ribosomal protein S6 kinase alpha-2 (Homo sapiens) (UniProt Q15349); details: at 1 µM
# [10] = molecular target: Ribosomal protein S6 kinase alpha-2 (Homo sapiens) (UniProt Q15349); details: at 10 µM
# [11] = molecular target: Ribosomal protein S6 kinase alpha-6 (Homo sapiens) (UniProt Q9UK32); details: at 1 µM
# [12] = molecular target: Ribosomal protein S6 kinase alpha-6 (Homo sapiens) (UniProt Q9UK32); details: at 10 µM
# [13] = molecular target: Mitogen-activated protein kinase 14 (Homo sapiens) (UniProt Q16539); details: at 1 µM
# [14] = molecular target: Mitogen-activated protein kinase 14 (Homo sapiens) (UniProt Q16539); details: at 10 µM
# [15] = molecular target: Mitogen-activated protein kinase 11 (Homo sapiens) (UniProt Q15759); details: at 1 µM
# [16] = molecular target: Mitogen-activated protein kinase 11 (Homo sapiens) (UniProt Q15759); details: at 10 µM
# [17] = molecular target: T3, Mitogen-activated protein kinase 13 (Homo sapiens) (UniProt O15264); details: at 1 µM
# T3 sequence (whole entry): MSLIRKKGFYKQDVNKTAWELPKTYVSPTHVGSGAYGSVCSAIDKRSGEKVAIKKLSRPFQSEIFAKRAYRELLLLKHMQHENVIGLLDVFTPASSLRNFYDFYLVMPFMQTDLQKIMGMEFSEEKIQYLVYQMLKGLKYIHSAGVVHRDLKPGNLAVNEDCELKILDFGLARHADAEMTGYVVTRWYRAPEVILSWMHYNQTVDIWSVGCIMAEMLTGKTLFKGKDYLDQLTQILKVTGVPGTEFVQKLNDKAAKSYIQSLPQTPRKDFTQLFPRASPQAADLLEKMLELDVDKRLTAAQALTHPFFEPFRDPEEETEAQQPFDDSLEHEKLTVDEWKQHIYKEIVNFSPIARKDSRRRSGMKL
# [18] = molecular target: T3, Mitogen-activated protein kinase 13 (Homo sapiens); details: at 10 µM
# [19] = molecular target: T4, Serine/threonine-protein kinase Sgk1 (Homo sapiens) (UniProt O00141); details: at 1 µM
# T4 sequence (whole entry): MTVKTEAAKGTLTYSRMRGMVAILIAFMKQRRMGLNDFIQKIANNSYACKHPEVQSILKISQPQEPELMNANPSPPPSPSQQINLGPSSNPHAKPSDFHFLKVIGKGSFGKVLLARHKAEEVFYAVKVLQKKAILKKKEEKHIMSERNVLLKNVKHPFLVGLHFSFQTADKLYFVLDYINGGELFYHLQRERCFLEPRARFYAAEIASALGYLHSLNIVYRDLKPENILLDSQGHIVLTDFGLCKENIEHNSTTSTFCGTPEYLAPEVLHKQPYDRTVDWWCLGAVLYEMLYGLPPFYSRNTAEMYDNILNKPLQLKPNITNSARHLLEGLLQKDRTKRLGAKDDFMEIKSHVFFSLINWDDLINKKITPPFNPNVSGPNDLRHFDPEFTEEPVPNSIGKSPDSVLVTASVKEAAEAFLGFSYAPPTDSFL
# [20] = molecular target: T4, Serine/threonine-protein kinase Sgk1 (Homo sapiens); details: at 10 µM
# Mitogen-activated protein kinase 14 (Homo sapiens), sequence (Q16539 whole entry): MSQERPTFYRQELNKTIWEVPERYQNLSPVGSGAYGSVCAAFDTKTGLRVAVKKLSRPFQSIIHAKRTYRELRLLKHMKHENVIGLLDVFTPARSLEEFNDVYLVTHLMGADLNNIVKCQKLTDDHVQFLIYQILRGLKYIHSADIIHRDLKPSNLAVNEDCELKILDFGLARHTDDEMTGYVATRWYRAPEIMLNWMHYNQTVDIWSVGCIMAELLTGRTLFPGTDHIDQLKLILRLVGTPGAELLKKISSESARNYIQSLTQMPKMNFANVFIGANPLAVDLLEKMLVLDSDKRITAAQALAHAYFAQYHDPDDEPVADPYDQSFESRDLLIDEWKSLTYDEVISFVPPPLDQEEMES
# Ribosomal protein S6 kinase alpha-3 (Homo sapiens), sequence (P51812 whole entry): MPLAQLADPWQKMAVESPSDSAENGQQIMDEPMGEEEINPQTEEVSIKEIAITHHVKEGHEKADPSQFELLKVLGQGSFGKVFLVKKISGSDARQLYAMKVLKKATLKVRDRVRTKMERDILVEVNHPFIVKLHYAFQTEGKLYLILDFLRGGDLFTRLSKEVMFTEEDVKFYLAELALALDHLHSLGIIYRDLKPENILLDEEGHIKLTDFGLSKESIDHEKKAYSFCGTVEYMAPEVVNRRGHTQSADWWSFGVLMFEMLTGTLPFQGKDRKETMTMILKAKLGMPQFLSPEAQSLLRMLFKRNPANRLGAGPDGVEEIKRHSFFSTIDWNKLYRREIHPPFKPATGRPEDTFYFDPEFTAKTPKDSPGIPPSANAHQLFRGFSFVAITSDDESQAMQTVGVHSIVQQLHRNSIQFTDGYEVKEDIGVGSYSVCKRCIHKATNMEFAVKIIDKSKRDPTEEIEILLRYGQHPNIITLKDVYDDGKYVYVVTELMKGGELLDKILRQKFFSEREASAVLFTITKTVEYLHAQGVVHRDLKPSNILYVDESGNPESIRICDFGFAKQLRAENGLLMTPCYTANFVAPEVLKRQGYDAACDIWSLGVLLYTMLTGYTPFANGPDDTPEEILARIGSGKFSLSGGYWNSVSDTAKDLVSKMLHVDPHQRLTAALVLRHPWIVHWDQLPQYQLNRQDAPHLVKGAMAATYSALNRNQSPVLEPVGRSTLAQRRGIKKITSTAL
# Mitogen-activated protein kinase 11 (Homo sapiens), sequence (Q15759 whole entry): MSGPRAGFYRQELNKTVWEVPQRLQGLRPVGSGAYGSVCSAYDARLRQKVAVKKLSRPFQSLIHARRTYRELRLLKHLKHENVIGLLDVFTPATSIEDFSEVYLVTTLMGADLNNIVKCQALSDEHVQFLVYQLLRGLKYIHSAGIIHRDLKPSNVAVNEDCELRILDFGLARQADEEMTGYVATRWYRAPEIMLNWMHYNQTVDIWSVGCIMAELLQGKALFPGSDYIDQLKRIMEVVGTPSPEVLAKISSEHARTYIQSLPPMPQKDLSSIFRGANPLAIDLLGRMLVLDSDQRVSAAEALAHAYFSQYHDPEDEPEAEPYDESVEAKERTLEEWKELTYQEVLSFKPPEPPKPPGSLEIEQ
# Ribosomal protein S6 kinase alpha-1 (Homo sapiens), sequence (Q15418 whole entry): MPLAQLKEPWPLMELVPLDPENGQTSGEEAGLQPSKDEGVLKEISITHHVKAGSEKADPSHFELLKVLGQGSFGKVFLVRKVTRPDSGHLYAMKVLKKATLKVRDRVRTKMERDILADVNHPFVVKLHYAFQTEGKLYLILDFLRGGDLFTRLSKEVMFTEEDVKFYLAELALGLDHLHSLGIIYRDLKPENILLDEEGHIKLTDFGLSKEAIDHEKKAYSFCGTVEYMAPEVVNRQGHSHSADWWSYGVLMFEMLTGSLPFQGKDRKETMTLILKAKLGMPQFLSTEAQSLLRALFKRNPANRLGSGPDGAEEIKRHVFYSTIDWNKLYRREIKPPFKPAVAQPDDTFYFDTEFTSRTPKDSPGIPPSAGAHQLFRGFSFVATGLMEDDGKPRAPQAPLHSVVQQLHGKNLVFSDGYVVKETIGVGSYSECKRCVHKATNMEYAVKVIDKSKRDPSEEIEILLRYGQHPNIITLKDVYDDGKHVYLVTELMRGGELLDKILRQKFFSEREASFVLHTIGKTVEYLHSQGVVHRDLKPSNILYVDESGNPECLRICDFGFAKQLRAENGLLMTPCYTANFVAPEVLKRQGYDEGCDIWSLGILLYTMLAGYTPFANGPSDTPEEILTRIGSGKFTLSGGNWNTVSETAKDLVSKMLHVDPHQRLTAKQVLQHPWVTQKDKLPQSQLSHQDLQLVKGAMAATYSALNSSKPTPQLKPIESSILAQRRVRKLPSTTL
# Ribosomal protein S6 kinase alpha-2 (Homo sapiens), sequence (Q15349 whole entry): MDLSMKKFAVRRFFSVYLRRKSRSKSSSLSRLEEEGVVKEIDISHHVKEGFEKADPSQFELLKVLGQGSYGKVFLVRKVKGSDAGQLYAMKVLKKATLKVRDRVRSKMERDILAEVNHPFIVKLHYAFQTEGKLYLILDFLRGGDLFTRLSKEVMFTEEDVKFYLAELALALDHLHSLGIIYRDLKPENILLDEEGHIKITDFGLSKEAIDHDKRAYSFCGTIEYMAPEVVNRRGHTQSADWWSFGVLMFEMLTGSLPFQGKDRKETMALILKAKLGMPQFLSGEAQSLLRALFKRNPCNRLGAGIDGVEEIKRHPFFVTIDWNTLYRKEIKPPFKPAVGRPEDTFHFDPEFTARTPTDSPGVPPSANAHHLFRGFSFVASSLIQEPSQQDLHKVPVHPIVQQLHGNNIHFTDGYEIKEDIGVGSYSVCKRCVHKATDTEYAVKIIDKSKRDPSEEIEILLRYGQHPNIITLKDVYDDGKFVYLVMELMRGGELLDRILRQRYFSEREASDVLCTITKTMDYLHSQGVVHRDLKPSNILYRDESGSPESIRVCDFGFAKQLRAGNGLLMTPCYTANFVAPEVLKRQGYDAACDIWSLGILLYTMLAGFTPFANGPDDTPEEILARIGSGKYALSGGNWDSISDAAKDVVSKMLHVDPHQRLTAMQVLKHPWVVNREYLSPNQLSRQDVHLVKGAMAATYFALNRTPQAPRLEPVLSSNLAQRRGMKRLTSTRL
# Ribosomal protein S6 kinase alpha-6 (Homo sapiens), sequence (Q9UK32 whole entry): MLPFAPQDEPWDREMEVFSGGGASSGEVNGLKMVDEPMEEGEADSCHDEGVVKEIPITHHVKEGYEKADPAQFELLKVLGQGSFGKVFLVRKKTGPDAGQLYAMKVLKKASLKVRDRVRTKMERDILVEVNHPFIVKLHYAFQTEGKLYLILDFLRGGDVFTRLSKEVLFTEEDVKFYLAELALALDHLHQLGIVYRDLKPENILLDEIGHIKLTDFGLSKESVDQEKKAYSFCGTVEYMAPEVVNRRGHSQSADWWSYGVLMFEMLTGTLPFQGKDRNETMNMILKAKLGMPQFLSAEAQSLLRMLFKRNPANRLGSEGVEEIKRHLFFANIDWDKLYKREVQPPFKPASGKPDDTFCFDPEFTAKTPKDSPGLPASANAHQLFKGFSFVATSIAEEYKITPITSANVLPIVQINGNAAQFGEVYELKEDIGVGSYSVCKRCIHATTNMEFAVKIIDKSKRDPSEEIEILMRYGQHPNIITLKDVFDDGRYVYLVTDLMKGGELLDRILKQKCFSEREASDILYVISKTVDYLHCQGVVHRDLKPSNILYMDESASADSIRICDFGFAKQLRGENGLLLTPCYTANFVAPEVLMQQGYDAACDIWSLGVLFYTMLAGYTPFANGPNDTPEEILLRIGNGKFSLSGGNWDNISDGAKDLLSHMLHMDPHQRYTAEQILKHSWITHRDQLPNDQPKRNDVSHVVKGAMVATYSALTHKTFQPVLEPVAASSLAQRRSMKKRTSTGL
smiles,measurement,setting,value
O=C1Nc2ccccc2/C1=C1/Nc2ccccc2/C1=N\OCCC(O)CO (configuration not stated),residual activity,[1],95%
Nc1ncnc2c1c(-c1ccc(Oc3ccccc3)cc1)cn2C1CCCC1,residual activity,[1],99%
same,residual activity,[2],97%
CNc1cc2c(Nc3cccc(Br)c3)ncnc2cn1,residual activity,[1],105%
same,residual activity,[2],95%
COc1cc2ncnc(Nc3ccc(OCc4ccccc4)cc3)c2cc1OC,residual activity,[3],41%
same,residual activity,[4],60%
same,residual activity,[5],106%
same,residual activity,[6],83%
same,residual activity,[7],52%
same,residual activity,[8],46%
same,residual activity,[9],110%
same,residual activity,[10],72%
same,residual activity,[11],106%
same,residual activity,[12],133%
same,residual activity,[13],102%
same,residual activity,[14],106%
same,residual activity,[15],107%
same,residual activity,[16],102%
same,residual activity,[1],111%
same,residual activity,[2],115%
same,residual activity,[17],127%
same,residual activity,[18],109%
same,residual activity,[19],115%
same,residual activity,[20],80%
CCc1nc(-c2ccc(OC)cc2)[nH]c1-c1ccncc1,residual activity,[3],107%
same,residual activity,[4],108%
same,residual activity,[5],105%
same,residual activity,[6],104%
same,residual activity,[7],52%
same,residual activity,[8],55%
same,residual activity,[15],56%
same,residual activity,[16],72%
same,residual activity,[1],108%
same,residual activity,[2],104%
NC(=O)c1ccc2[nH]c(-c3ccc(Oc4ccc(Cl)cc4)cc3)nc2c1,residual activity,[1],93%
same,residual activity,[2],92%
Nc1nc(Nc2ccc(S(N)(=O)=O)cc2)nn1C(=S)Nc1c(F)cccc1F,residual activity,[1],56%
same,residual activity,[2],69%
CN[C@@H]1C[C@H]2O[C@@](C)([C@@H]1OC)n1c3ccccc3c3c4c(c5c6ccccc6n2c5c31)C(=O)NC4,residual activity,[13],81%
same,residual activity,[14],79%
same,residual activity,[15],97%
same,residual activity,[16],89%
N#Cc1c(NC(=O)c2cccc3ccccc23)sc2c1CCCC2,residual activity,[1],96%
Oc1ccc(-c2nc(-c3ccc(F)cc3)c(-c3ccncc3)[nH]2)cc1,residual activity,[13],1%
same,residual activity,[14],1%
same,residual activity,[1],112%
same,residual activity,[2],67%
Cc1cc(Nc2nc(-c3ccccc3)nc3ccccc23)n[nH]1,residual activity,[1],103%
COc1cc2nccc(Oc3ccc(NC(=O)Nc4cc(C)on4)c(Cl)c3)c2cc1OC,residual activity,[13],23%
same,residual activity,[14],5%
same,residual activity,[16],5%
